Of roughly 7,900 targets only a part is listed; those with a hit were picked by preference. About 0.6% of all pairs of compound and target were hits.
Each target was assayed with c1cn2cc(-c3ccc4cn[nH]c4c3)nc(Nc3ccc(N4CCOCC4)cc3)c2n1 [entospletinib] (assay: log2 fold change, soluble protein after heating vs DMSO (PISA); higher = thermal stabilisation; K562 cells, 10 uM, 30 min; active = over 0.2 and 3.5 SD of the protein, either way, in both replicates (recomputed)).
Outline: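 K562 cells at 2×10^6 cells/mL were given 10 μM compound for 30 min. Aliquots then went through 3 min of heating across 48°C-58°C, were pooled, and were extracted in PBS with 0.5% NP-40 at 4°C, and the supernatant after 21,000xg for 90 min was quantified by TMTpro 16plex LC-MS/MS with channel sums equalised. Thermal stability relative to control samples, from duplicates, is given as log2 fold change.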

Sequence of UniProt Q8WZA2 (Q8WZA2 whole entry, looked up): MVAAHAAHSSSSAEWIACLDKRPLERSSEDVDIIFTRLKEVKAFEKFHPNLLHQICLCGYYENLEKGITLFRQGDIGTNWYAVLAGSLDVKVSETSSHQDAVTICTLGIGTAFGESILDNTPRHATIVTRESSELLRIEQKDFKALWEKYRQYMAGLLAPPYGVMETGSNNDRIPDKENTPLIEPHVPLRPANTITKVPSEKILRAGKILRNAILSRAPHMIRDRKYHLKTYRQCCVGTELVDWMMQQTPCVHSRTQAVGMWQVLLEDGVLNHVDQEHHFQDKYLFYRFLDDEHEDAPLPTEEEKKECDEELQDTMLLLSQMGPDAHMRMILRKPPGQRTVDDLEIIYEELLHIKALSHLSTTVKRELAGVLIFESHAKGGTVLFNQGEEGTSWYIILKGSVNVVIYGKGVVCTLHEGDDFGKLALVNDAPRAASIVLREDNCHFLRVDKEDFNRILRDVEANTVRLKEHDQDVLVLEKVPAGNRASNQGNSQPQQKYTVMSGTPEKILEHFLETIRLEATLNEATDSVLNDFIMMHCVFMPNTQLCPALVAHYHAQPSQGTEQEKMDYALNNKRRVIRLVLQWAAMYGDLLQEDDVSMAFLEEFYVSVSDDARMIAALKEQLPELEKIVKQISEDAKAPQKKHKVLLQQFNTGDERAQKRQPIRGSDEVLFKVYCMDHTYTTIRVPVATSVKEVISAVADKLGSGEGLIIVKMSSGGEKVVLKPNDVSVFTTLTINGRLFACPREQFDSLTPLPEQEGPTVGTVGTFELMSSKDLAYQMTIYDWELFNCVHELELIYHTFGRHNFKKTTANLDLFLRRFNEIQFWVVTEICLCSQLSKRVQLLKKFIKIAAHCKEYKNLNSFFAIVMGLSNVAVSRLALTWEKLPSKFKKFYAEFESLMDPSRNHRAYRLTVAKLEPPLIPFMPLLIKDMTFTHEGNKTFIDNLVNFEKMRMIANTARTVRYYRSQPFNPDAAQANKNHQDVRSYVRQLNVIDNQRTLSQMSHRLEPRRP
Sequence of UniProt Q6R327 (Q6R327 whole entry, looked up): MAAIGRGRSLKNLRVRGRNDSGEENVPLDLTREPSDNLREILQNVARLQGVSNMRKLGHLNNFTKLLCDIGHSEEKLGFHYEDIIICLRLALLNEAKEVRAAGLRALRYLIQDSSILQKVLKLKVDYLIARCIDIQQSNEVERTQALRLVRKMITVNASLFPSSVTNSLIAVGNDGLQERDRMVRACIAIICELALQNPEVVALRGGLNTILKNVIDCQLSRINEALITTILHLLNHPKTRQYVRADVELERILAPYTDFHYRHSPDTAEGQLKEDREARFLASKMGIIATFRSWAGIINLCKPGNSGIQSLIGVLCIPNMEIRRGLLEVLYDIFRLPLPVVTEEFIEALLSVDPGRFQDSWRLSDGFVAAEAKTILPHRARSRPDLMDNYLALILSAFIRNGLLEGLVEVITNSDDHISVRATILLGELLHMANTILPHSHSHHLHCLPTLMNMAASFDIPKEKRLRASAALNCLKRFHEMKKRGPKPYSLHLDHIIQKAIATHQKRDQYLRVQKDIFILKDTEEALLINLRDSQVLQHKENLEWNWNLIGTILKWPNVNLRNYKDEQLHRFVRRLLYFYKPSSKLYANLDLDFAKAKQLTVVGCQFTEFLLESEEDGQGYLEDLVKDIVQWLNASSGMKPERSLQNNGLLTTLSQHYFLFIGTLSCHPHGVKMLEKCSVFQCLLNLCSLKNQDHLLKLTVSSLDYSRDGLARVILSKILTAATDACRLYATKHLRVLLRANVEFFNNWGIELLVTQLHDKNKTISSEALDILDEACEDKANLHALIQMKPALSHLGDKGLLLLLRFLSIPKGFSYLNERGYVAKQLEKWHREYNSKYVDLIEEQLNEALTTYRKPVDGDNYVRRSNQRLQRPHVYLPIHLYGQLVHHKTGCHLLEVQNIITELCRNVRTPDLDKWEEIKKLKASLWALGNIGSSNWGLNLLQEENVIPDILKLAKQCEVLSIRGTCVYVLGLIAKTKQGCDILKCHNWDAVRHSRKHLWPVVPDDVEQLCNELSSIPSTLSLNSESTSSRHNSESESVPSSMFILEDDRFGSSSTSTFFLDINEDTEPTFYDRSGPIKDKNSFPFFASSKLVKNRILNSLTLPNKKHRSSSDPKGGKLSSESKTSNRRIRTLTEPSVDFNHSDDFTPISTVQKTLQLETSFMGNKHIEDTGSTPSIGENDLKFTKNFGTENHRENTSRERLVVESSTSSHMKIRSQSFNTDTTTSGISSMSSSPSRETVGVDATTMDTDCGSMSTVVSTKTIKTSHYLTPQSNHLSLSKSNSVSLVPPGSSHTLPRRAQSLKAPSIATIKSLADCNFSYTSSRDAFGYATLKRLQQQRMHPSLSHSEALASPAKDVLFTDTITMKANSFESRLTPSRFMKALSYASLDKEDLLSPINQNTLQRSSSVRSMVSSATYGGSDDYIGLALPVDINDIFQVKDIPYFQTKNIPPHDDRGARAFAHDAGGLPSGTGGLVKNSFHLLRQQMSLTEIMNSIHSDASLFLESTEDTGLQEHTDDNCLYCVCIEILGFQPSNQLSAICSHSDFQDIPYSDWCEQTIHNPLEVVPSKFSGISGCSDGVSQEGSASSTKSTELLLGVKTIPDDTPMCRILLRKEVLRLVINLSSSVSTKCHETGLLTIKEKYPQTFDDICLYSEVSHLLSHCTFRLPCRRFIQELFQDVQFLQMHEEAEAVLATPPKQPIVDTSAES
Sequence of UniProt Q8N122 (Q8N122 whole entry, looked up): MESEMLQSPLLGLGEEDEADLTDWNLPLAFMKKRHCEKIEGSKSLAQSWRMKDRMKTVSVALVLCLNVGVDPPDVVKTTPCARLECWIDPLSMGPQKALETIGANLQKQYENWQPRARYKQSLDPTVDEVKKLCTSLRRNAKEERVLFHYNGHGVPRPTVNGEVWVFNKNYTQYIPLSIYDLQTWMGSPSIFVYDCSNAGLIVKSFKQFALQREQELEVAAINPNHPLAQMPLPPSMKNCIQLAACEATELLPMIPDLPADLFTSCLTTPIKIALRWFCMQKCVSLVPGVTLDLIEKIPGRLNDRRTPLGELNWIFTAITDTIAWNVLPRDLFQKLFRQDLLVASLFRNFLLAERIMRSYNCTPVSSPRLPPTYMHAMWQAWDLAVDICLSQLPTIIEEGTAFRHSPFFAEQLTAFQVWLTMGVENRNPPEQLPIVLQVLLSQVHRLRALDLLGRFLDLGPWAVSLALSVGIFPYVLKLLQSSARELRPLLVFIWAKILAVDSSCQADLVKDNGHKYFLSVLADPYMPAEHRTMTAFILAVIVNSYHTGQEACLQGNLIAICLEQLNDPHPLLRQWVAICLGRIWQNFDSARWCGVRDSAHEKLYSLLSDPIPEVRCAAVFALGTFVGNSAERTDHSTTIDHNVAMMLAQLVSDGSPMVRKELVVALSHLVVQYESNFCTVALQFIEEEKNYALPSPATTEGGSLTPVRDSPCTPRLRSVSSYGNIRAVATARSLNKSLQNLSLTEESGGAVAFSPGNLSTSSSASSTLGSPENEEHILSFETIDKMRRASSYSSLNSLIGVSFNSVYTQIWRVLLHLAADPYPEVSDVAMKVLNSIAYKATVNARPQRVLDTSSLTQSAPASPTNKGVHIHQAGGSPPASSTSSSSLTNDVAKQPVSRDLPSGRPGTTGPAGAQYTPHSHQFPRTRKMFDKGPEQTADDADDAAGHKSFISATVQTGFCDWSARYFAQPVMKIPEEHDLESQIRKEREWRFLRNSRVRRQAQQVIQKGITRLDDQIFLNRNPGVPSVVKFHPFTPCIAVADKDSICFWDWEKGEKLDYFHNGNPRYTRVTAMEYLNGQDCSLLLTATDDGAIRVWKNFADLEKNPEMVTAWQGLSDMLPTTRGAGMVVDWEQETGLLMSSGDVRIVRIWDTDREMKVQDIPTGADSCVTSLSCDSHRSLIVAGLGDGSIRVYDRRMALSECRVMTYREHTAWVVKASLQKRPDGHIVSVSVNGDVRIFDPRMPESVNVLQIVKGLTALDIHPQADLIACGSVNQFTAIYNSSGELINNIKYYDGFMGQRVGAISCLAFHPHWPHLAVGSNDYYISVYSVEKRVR
Sequence of UniProt Q02383 (Q02383 whole entry, looked up): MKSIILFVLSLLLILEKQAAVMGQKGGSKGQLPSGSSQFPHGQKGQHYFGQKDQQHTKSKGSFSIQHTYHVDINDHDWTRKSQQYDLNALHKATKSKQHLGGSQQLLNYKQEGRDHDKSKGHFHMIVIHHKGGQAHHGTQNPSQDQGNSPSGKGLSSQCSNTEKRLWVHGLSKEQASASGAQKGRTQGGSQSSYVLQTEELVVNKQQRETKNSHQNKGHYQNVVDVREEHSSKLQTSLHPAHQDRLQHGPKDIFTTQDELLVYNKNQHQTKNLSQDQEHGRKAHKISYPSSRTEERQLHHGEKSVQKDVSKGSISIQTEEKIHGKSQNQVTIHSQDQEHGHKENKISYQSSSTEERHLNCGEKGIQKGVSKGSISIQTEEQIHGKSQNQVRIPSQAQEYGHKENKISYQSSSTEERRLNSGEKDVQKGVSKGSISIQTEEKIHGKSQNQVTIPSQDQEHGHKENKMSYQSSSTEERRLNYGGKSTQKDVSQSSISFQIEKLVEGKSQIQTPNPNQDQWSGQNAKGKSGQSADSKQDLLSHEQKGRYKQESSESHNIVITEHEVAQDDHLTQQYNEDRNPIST
Sequence of UniProt Q99496 (Q99496 whole entry, looked up): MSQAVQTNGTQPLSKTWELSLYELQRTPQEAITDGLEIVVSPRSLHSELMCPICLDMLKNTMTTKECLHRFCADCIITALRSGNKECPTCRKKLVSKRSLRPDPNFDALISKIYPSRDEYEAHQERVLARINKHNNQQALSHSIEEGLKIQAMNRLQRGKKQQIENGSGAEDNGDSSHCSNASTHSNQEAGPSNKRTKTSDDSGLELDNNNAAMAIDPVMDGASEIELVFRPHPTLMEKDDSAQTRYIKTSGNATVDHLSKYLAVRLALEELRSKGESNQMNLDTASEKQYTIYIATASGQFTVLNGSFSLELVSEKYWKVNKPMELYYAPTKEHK

log2 fold change, inactive:
RNF2 (UniProt Q99496) -0.003
RAB3GAP2 (UniProt Q9H2M9) 0.091
RAB3IL1 (UniProt E9PK89) -0.039
RPS2 (UniProt P15880) 0.08
SETD3 (UniProt Q86TU7) 0.001
RSPRY1 (UniProt Q96DX4) -0.023
RSRC1 (UniProt Q96IZ7) 0.076
RAD50, A0A494C0Y7 -0.108
SLC1A5 (UniProt Q15758) -0.032
SHCBP1 (UniProt Q8NEM2) 0.039
RALGPS2 (UniProt Q86X27) -0.153
RDH11 (UniProt Q8TC12) 0.082
RPS4X (UniProt P62701) 0.082
RBM26 isoform 2 (UniProt Q5T8P6) -0.021
SACM1L (UniProt Q9NTJ5) 0.004
RPS3A (UniProt P61247) 0.082
RPS9 (UniProt P46781) 0.042
SEC23A (UniProt Q15436) 0.106
RRAS2 isoform 4 (UniProt P62070) -0.012
RRP9 (UniProt O43818) 0.012
RIOK3 (UniProt O14730) -0.001
RPS6KA1 isoform 2 (UniProt Q15418) 0.026
ROCK1 (UniProt Q13464) -0.009
SDHC (UniProt Q99643) 0.032
RRAGC (UniProt Q9HB90) 0.021
SASH1 (UniProt O94885) 0.053
RBBP6 (UniProt Q7Z6E9) 0.077
SEMG2 (UniProt Q02383) -0.048
RB1 (UniProt P06400) 0.037
SDCBP (UniProt O00560) 0.115
RPTOR (UniProt Q8N122) -0.048
RICTOR isoform 3 (UniProt Q6R327) 0.01
RAPGEF4 (UniProt Q8WZA2) -0.14
SEC31A (UniProt O94979) -0.119
RSRC2 (UniProt Q7L4I2) 0.019
SKP1 (UniProt P63208) 0.008
RPS21 (UniProt P63220) -0.016
